# Data published in PubChem BioAssay (NCI).
# The panel holds about 83,000 compounds, 20% with a hit somewhere; the sample as a whole holds those more often.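 Results are percent growth after 48 hours of single-concentration exposure. 100 means growth as in untreated cells, lower positive values show inhibition; negative values down to -100 show cell death.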 A number with no mark means an inactive call. Activity calls are given as the source filed them. The calls were made as follows: active = growth percent below 10; inactive = the rest.
# How the values were obtained:
# Assay in all cases: NCI-60 one-dose screen, 48 h (100 = growth as untreated, 0 = no growth, -100 = all killed)
# Conditions in all cases: 10 µM unless noted
# DU-145 prostate = system: DU-145 prostate
# K-562 leukemia = system: K-562 leukemia
# MALME-3M melanoma = system: MALME-3M melanoma
# MDA-MB-231 breast = system: MDA-MB-231 breast
# RXF 393 renal = system: RXF 393 renal
# SF-268 CNS = system: SF-268 CNS
# SF-295 CNS = system: SF-295 CNS
# SF-539 CNS = system: SF-539 CNS
# UACC-257 melanoma = system: UACC-257 melanoma
# M14 melanoma = system: M14 melanoma
# HCT-15 colon = system: HCT-15 colon
# HT29 colon = system: HT29 colon
# SNB-75 CNS = system: SNB-75 CNS
# SNB-19 CNS = system: SNB-19 CNS
# U251 CNS = system: U251 CNS
# PC-3 prostate = system: PC-3 prostate
# SK-MEL-5 melanoma = system: SK-MEL-5 melanoma
# UACC-62 melanoma = system: UACC-62 melanoma
# LOX IMVI melanoma = system: LOX IMVI melanoma
# SK-MEL-28 melanoma = system: SK-MEL-28 melanoma
SMILES,growth (DU-145 prostate),growth (K-562 leukemia),growth (MALME-3M melanoma),growth (MDA-MB-231 breast),growth (RXF 393 renal),growth (SF-268 CNS),growth (SF-295 CNS),growth (SF-539 CNS),growth (UACC-257 melanoma),growth (M14 melanoma),growth (HCT-15 colon),growth (HT29 colon),growth (SNB-75 CNS),growth (SNB-19 CNS),growth (U251 CNS),growth (PC-3 prostate),growth (SK-MEL-5 melanoma),growth (UACC-62 melanoma),growth (LOX IMVI melanoma),growth (SK-MEL-28 melanoma)
CC1=NC(=S)NC(c2ccccc2)/C1=C1/CC(c2ccccc2O)NN1 (stereo not given),101%,99.4%,97.9%,94.8%,103%,93.3%,100%,93.4%,107%,97.3%,97.3%,105%,80.7%,94.2%,103%,95%,102%,97.8%,101%,104%
N=C(N)c1ccc(-c2ccc(-c3ccccc3)s2)nc1,92.1%,14.5%,101%,86.1%,87.2%,93.8%,88%,88.2%,96%,88.7%,44.9%,26.7%,88.4%,87.5%,41.1%,80.5%,87.5%,91.6%,51.3%,109%
CCN1CCN(C(=O)[C@]23CC[C@@H](C)[C@H](C)[C@@H]2C2=CC[C@@H]4[C@@]5(C)C/C(=C/c6ccncc6)C(=O)C(C)(C)[C@@H]5CC[C@@]4(C)[C@]2(C)CC3)CC1,41.8%,9.31% (active),-9.75% (active),2.96% (active),-18.7% (active),49%,28.5%,-80.2% (active),25.6%,25.4%,-53.2% (active),1.6% (active),19.5%,47.3%,15.2%,19.3%,-12.3% (active),43.1%,-95.3% (active),-45.7% (active)
O=C(CSc1nc(-c2ccccc2)cn1-c1ccc(Cl)cc1)c1ccc([N+](=O)[O-])cc1,93.2%,76.7%,103%,81.8%,71.2%,-86.7% (active),95.4%,92.4%,97.9%,82%,76.1%,56.1%,93.8%,90.8%,93.3%,73.2%,80.8%,66.2%,96.1%,89%
COc1cccc(NC(=O)c2sc3nc(C)c(C(=O)c4ccccc4)cc3c2N)c1,99.9%,64.4%,81.5%,91.6%,85.8%,87.6%,67.3%,86.5%,81.5%,80.6%,87%,102%,60.8%,78%,82.8%,89.9%,93.8%,73.1%,97.8%,82.2%
COc1ccc(C2=NN3C(C2)c2cc(Br)ccc2OC3c2ccncc2)cc1 (stereo not given),96.4%,74.8%,94%,85%,95.4%,66.2%,86.5%,86.2%,86.2%,86.8%,73.1%,109%,78.8%,81.4%,75.3%,63.2%,93.2%,71.5%,62%,105%
COc1cc(CNC(=O)CCCC/C=C/C(C)C)ccc1OCc1cn(-c2cccc([N+](=O)[O-])c2)nn1,109%,81.5%,103%,88.4%,92.7%,92.3%,104%,94.4%,94.4%,93.5%,77.9%,88.9%,92%,68.2%,85.3%,82.2%,93.2%,70.1%,92.9%,106%
COC(CCP(=O)(c1ccccc1)c1ccccc1)(C(=O)c1ccccc1)c1ccccc1 (stereo not given),111%,9.03% (active),96.3%,73.6%,76.2%,86.1%,32.1%,87.2%,64.3%,63%,52.6%,57.5%,84.9%,71.6%,71.3%,-46.2% (active),34.3%,53.8%,64.6%,89.1%
COc1cc(C)cc(-c2c(-c3cc(N4CC(O)C4)nc(-c4cccnc4)n3)cnn2C)c1,89.5%,80.1%,104%,55%,77.9%,98.5%,92.8%,94.3%,109%,90.6%,77.4%,88.3%,82.5%,91.4%,91.3%,82.5%,69.8%,73.1%,52.9%,92.5%
C=C1C(=O)O[C@H]2[C@H]1CC/C(COC(=O)NCc1ccc(Cn3c(=O)sn(CCCC)c3=O)cc1)=C\CC[C@@]1(C)O[C@@H]21,20.2%,0.885% (active),-24.1% (active),38.4%,33.5%,82.4%,101%,59.6%,50.8%,6.26% (active),24.4%,0.335% (active),82.7%,100%,60.4%,59.9%,96.3%,53.3%,26.8%,55.5%
CN(C)c1ccc(Cc2cc(-c3ccccc3)nn(C/C(=N/O)c3ccccc3)c2=O)cc1,91.8%,29.5%,66.2%,54%,61.4%,55.8%,45.5%,84.3%,62.8%,57%,50.1%,32.9%,72.9%,64.4%,44.3%,30.9%,55.8%,39.3%,53%,72%
COC(=O)c1c(C)nc(C)c2c1C(=O)C(Br)=C(NCCN1CCOCC1)C2=O,112%,97.4%,37%,112%,106%,95.3%,95.8%,107%,87.5%,87.8%,87.9%,68.2%,119%,101%,101%,86.3%,70.8%,55.6%,82.8%,113%
Cn1cc(-c2csc(-c3cn(CCO)c4ccc(F)cc34)n2)c2cccnc21,95.4%,18.1%,72.8%,57.9%,69.7%,77.6%,52.3%,69.9%,77.4%,35.7%,41.5%,18.2%,46.4%,69.6%,49.3%,44.6%,62.9%,52.4%,44.8%,74.4%
CN(C)c1ccc(/C=N/NC(=O)CSc2nc3sc4c(c3c(=O)n2-c2ccccc2)CCCCC4)cc1,14.9%,63.8%,35.5%,43.8%,-6.22% (active),57.3%,19.1%,34.6%,64.8%,46.6%,43.8%,45.8%,-2.33% (active),48.8%,5.23% (active),-23.4% (active),46.2%,8.03% (active),37.1%,47.4%
CC1OC(C(=O)N2CCN(CCO)CC2)CC1COC1CCCCC1 (stereo not given),105% [50 µM],91.6% [50 µM],88.2% [50 µM],94.5% [50 µM],102% [50 µM],97.2% [50 µM],102% [50 µM],97.8% [50 µM],98% [50 µM],100% [50 µM],102% [50 µM],106% [50 µM],88.3% [50 µM],93.9% [50 µM],99.4% [50 µM],92.3% [50 µM],95.8% [50 µM],87.7% [50 µM],96.4% [50 µM],106% [50 µM]
